This note sets out measurements from PubChem BioAssay AID624171 (National Center for Advancing Translational Sciences (NCATS), 2012).

Screen size: about 410,000 compounds; about 1,200 (0.29%) were called active. Where a call stands in place of a potency, no number is given. Not shown: some 2% with an inconclusive outcome. Calls come from the whole dose curve; as a rule, active = well fitted activation curve with a large enough effect; inconclusive = small, poorly fitted or top-dose-only effect; inactive = flat fitted curve, though single readings scatter. Only a selection was taken, and actives are over-represented in it overall.
Potency is the fitted concentration of half-maximal effect.

The experiment can be described thus: qHTS of Nrf2 Activators. Note: nearly all actives have a fitted effect of over 65% in size. Conditions: AREc32 ARE-luciferase reporter (MCF7-derived line), luminescence, 24 h; series mostly up to 46.1 µM. From the text:
Many diseases have some form of oxidative stress injury and ties to inflammation, causing a host of problems for the patient. The antioxidant response element (ARE) plays an important role in alleviating the harmful effects of oxidative stress. The antioxidant response element (ARE) is a transcriptional regulatory element involved in the activation of genes coding for a number of antioxidant proteins and detoxifying enzymes. These enzymes work in concert to protect tissues from oxidative insults and chemical toxicities in human hepatocytes and immune cells. The protective effects of ARE activation are primarily triggered through Nrf2 (NF-E2-related factor) binding to and activating AREs. It is known that Nrf2 controls the production of over 250 antioxidant and detoxification proteins (Hu et al., 2006), thereby protecting tissues by increasing cellular antioxidant content and suppressing inflammatory signaling pathways. The transcription factor Nrf2 is a central link between oxidative chemicals, such as phenolic antioxidants and electrophilic compounds, and the activation of ARE. Nrf2 levels are constitutively low as a consequence of its interaction with Keap1, which targets its degradation (Zipper and Mulcahy, 2002). Electrophiles react with key cysteine residues in Keap1, releasing Nrf2 and allowing its translocation to the nucleus. Once within the nucleus, Nrf2 complexes with coactivators such as p300, and binds to the AREs to induce gene transcription of cytoprotective enzymes, resulting in the prevention of toxicity. Activation of Nrf2 protects tissues by increasing cellular antioxidant content and suppressing inflammatory signaling pathways. Identifying novel and potent Nrf2 activators by using the AREc32 cell line to detect ARE activation by small molecules will lead to the identification and development of probes to study protective pathways in multiple tissues. These specific probes are essential to study the ARE pathway, and eventually to determine whether this pathway does activate genes that could protect against a host of diseases, including cardiovascular diseases, obesity, diabetes, Alzheimer's, and Parkinson's disease.
This project's aim is to identify novel and potent Nrf2 activators by using the AREc32 cell line to detect ARE activation by small molecules, which will lead to the identification and development of probes to study the ARE pathway.
NIH Chemical Genomics Center [NCGC]
NIH Molecular Libraries Probe Centers Network [MLPCN]
Assay Submitter (PI): Curtis Klaassen, University of Kansas Medical Center
5 uL of 1000 cells/well of AREc32_Fluc cells are seeded into 1536-well plate in OPTI-MEM medium with 5% FBS. The plates are incubated overnight at 37 deg C with 5% CO2. Then through pin tool transfer, 23 nL of compounds are added to each well before a 24 hr incubation at 37 deg C with 5% CO2. After the addition of 2.5 uL of Steady-Glo. the plates are kept at RT for 30 min, before they are read on the ViewLux.
Background: qHTS replaces the single test concentration by a dilution series.
Take `Cc1ccc(-n2c(/C=C/c3cccc(C(F)(F)F)c3)nc3ccccc3c2=O)cc1`: the Potency entry was “inactive”.

Take `COc1ccc(C2C=C(C)Oc3c2c(=O)oc2ccccc32)cc1OC` (stereo not given): the Potency result was “inactive”.

In the case of `N#CC1=C(N)Oc2c(c(=O)oc3ccccc23)C1c1ccccc1OC(=O)c1cccs1` (stereo not given), the Potency is 11.2 µM (active).

`Cc1cccc(Cn2cccc(C(=O)Nc3ccc4c(c3)OCCO4)c2=O)c1`: the Potency entry was “inactive”.

As to `CCNc1nc2[nH]c(=O)c3c(c2s1)OC(N)=C(C#N)C3c1cccs1` (stereo not given), the Potency result is “inactive”.
